# Compounds with a hit are over-represented: about 11% of the library has one in this group of screens.
# JMJD2A Tudor inh – blocks the human JMJD2A Tudor domain | Potency, µM (top dose mostly 114 µM), hits mostly inhibitors | AlphaScreen JMJD2A-Tudor / H3K4me3 peptide binding | hit rate 4.4% among 390,000 | AID 504339; note: nearly all actives have a fitted effect of over 50% in size
# L3MBTL1 block – L3MBTL1 (human) inhibition | hit rate 0.66% among 230,000 | AlphaScreen L3MBTL1–H3K9me1 peptide binding | AID 485360 | Potency, µM (series often up to 57.1 µM), usual class: inhibitors | Q9Y468; note: nearly all actives have a fitted effect of over 60% in size
# Target sequence (Q9Y468 whole entry, looked up): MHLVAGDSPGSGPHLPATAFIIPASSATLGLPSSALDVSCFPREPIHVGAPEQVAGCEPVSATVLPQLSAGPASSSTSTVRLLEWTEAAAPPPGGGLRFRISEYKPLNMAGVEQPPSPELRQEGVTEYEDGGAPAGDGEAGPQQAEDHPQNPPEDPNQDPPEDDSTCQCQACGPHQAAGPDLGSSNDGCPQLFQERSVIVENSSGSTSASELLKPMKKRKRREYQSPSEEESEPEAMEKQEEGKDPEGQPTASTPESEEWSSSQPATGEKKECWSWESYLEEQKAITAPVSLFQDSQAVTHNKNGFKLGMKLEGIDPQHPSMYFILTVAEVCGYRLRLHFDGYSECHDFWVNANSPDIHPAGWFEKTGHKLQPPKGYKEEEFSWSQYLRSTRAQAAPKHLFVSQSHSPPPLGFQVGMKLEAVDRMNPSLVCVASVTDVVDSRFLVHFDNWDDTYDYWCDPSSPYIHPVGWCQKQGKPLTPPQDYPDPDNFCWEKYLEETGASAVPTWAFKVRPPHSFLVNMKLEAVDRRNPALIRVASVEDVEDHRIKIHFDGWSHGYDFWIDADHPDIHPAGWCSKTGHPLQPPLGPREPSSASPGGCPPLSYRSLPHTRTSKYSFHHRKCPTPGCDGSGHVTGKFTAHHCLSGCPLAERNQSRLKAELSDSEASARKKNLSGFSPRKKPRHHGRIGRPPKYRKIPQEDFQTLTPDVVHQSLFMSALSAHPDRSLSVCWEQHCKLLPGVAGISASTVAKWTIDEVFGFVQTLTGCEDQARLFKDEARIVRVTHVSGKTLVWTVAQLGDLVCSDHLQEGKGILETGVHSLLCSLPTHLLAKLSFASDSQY
#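 Displacement of a biotinylated histone H3(1-15) peptide monomethylated at Lys9 (75 nM) from L3MBTL1 (50 nM) was measured by AlphaScreen after a 30 min room-temperature compound incubation; cefsulodin titration served as intraplate control.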
# HP1b binding inh – HP1-beta chromodomain-methylated histone interaction inhibition; AlphaScreen HP1-beta / biotin-H3K9me3 peptide binding; Potency, µM (highest dose often 114 µM), hits mostly inhibitors; hit rate 0.56% among 390,000; note: nearly all actives have a fitted effect of over 70% in size
#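 Compound inhibition of the preformed complex between 50 nM HP1-beta and 50 nM biotinylated H3K9me3 peptide was read by AlphaScreen. Buffer was PBS pH 7.4 with 0.01% Tween-20. Incubations ran 30 min at room temperature, with 10 ug/mL donor/acceptor beads.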
# BAZ2B block – BAZ2B (human) inhibition; hit rate 4.4% among 360,000; AlphaScreen BAZ2B-H3K14Ac peptide displacement; Q9UIF8; Potency, µM (highest dose often 114 µM), most hits filed as inhibitors; note: nearly all actives have a fitted effect of over 60% in size
#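 Protein-peptide AlphaScreen: BAZ2B 50 nM, b-H3K14Ac 50 nM, 1x PBS pH 7.4 + 0.01% Tween-20. Preincubation 30 min RT; cpd 30 min RT (top 110 uM); beads 20 min RT, light-protected.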
# G9a inh – G9a (human) methyltransferase inhibition | Q96KQ7 | G9a H3K9 monomethylation, AlphaScreen, 2 h | Potency, µM (top dose mostly 102 µM), usual class: inhibitors | hit rate 8.8% among 350,000 | AID 504332; note: nearly all actives have a fitted effect of over 75% in size
#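 Signal arises when biotinylated H3K9 peptide, once monomethylated, bridges streptavidin donor and antibody-captured acceptor beads. Enzyme at 20 nM was preincubated 15 min with test compounds; peptide 500 nM and SAM 20 uM then reacted for 2 h.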
# Numbers stand for hits; i = inactive; ? = inconclusive; nt = no result shown; ! = not active in a repeat; [ ] = another dose, or the depositor's remark. Calls come from the whole dose curve; as a rule, active = well fitted inhibition curve with a large enough effect; inconclusive = small, poorly fitted or top-dose-only effect; inactive = no such curve, though single readings can be large or run the other way.
SMILES,JMJD2A Tudor inh,L3MBTL1 block,HP1b binding inh,BAZ2B block,G9a inh
O=C(Cc1ccccc1)N/N=C/c1ccccn1,i,nt,i,nt,nt
O=C(c1ccco1)N1CCN(S(=O)(=O)c2ccc(Br)cc2)CC1,i,nt,i,i,i
Cc1csc(N/N=C/c2ccc([N+](=O)[O-])cc2)n1,i,i,i,i,i
CCCc1cnc2c(c1SCC(=O)N1CCC(C)CC1)c(=O)n(C)c(=O)n2C,i,nt,i,i,i
COc1ccc(-n2c(=O)c(CCc3ccccc3)nc3cnc(OC)nc32)cc1,nt,nt,nt,nt,i[0.501 µM]
CC(C)(C)NC(=O)NC(=O)CSc1nnc(COc2ccccc2Cl)o1,i,nt,i,i,?
Cn1cccc1C(=O)N1CCC[C@@]2(CCN(Cc3ccccc3)C2)C1,nt,nt,nt,nt,i[12.7 µM]
COc1cc(CNCc2ccncc2)cc(Br)c1OCc1ccccc1F,i,i,i,?,i[2.33 µM]
COc1cc(CNc2ccc3c(c2)CCC3)cc(OC)c1O,3.98µM,i,31.6µM,39.8µM,?
COc1ccc2c(c1)NC(c1ccc(Cl)cc1)=NC(c1cccs1)=N2,14µM,nt,?,i,?
NC1=NCC2c3ccccc3Cc3ccccc3N12 (stereo not drawn),nt,nt,nt,nt,i
O=C(Cc1ccc(F)cc1)Nc1cccc2cccnc12,i,i,i,i,i
CCOc1ccc2ncc3c(-c4cccc(OC)c4)nn(-c4ccccc4)c3c2c1,i,nt,i,nt,i
CC(=O)c1ccccc1NS(=O)(=O)c1cc2c(cc1C)NC(=O)CO2,i,nt,i,i,i
CCNC(=S)NS(=O)(=O)c1ccccc1,40µM,i,i,?,28µM
COc1ccc(N(C(=O)c2ccc(C(C)(C)C)cc2)S(=O)(=O)c2ccc(Cl)cc2)cc1,i,nt,i,i,i
Cc1ccc(-c2csc(=Nc3cccnc3)n2CCCN2CCCC2=O)cc1C,?,i,?,?,i
O=[N+]([O-])c1ccc(CN2CCCCCC2)s1,20µM,?,3.2µM,40µM,10µM
CN(C)c1ccc(C2CC(=O)C=C(Nc3ccccc3N)C2)cc1 (stereo not drawn),?,?,i,45µM,nt
COc1cc(C(=O)COC(=O)c2cc([N+](=O)[O-])ccc2N2CCOCC2)ccc1OC(F)F,i,i,i,i,32µM
CC(C)c1c(C(=O)N/N=C/c2cccc(OCc3ccccc3)c2)nnn1-c1nonc1N,i,nt,i,i,i
CCOC(=O)COn1c(=O)c(-c2ccco2)[n+]([O-])c2ccccc21,i,?,i,?,10µM
O=C(/C=C/c1cccc(Br)c1)NCc1ccncc1,i,nt,i,i,i
Cc1cc(C(=O)CN2CCN(CC(=O)Nc3cccc(F)c3)CC2)c(C)n1C1CC1,i,i,i,?,i[2.33 µM]
CC1=NN(c2ccc(S(=O)(=O)O)cc2C)C(=O)C1,50.1µM,i,i,56.2µM,25.1µM
SMILES,JMJD2A Tudor inh,L3MBTL1 block,HP1b binding inh,BAZ2B block,G9a inh
COc1ccccc1NS(=O)(=O)c1ccc(Cl)c(NC(=O)C(C)N2C(=O)c3ccccc3C2=O)c1 (stereo not drawn),i,i,i,i,50µM
COc1ccc(-c2nnc(SCC(=O)c3ccc([N+](=O)[O-])cc3)o2)cc1OC,i,nt,i,i,i
COc1ccc(C(=O)NCC(c2cccnc2)N2CCc3ccccc3C2)cc1OC (stereo not drawn),32µM,nt,i,5µM,4.5µM
COc1ccc(C(=O)CSc2nnc(CC(=O)Nc3ccccc3OC)n2C)cc1,i,nt,i,i,i
Nc1nnc(SCC(=O)Nc2ccc(Cl)c(C(=O)O)c2)s1,i,nt,i,i,i
COc1ccc(Nc2c3c(nc4ccccc24)CCCC3)cc1OC,?,nt,?,?,i
Cc1ccc(C(=O)N/C(=C/c2ccco2)C(=O)N2CCC(C)CC2)cc1,i,nt,i,i,18µM
Cc1nnc(Sc2cc(NCCO)c([N+](=O)[O-])c3nonc23)s1,?,i,13µM,i,2µM
CCCC(c1nnnn1CS(=O)(=O)c1ccc(C)cc1)N1CCN(C2CCCC2)CC1 (stereo not drawn),?,nt,i,i,50µM
C=CCNc1nnc(Cc2ccc(C(C)C)cc2)c(=O)[nH]1,56µM,nt,i,?,i

# Source: PubChem BioAssay
